{"source": "PubChem BioAssay AID2315", "about": "(National Center for Advancing Translational Sciences (NCATS), 2010)", "note": "The campaign covered roughly 290,000 compounds. About 27,000 (9.3%) were called active. The sample as a whole holds a higher share of actives than the screen did. Unmarked numbers belong to inactive results. Rule as the data show it: active = inhibition mostly above about 28% (no sharp cut-off); inactive = mostly below about 43%.", "data": [{"experiment": "A qHTS for Small Molecule Inhibitors of Shiga Toxin; also: 0% is about no effect", "conditions": "Vero cells, Shiga toxin protein synthesis inhibition reporter; at 38.7 µM, active compounds read high", "values": [{"smiles": "Cc1ccc(CN2CCN(/N=C/c3ccco3)CC2)c(C)c1", "inhibition": "11.6%"}, {"smiles": "O=C(Nc1nnc(-c2ccccc2F)s1)c1ccccc1F", "inhibition": "58% (active)"}, {"smiles": "CC(C)C[C@H](NC(=O)N1CCn2c1nc1ccccc12)C(=O)NC1CC1", "inhibition": "23.3%"}, {"smiles": "O=C(NCc1ccccc1)C(c1ccco1)N(C(=O)c1csnn1)c1ccccc1F", "note": "(stereo not drawn)", "inhibition": "-4.22%"}, {"smiles": "Cc1nn(Cc2ccc(Cl)cc2)c(Cl)c1/C=N/NC(=O)c1cccnc1", "inhibition": "-8.32%"}, {"smiles": "N#CC(=C1SC=CS1)c1nc(-c2ccccc2)cs1", "inhibition": "79.5% (active)"}, {"smiles": "CN(CCC1CCOCC1)C(=O)CC1C(=O)NCCN1Cc1cccc(F)c1", "note": "(stereo not drawn)", "inhibition": "-4.33%"}, {"smiles": "CCOC(=O)C1(CCOc2ccccc2)CCN(Cc2cc(OC)c(O)cc2Cl)CC1", "inhibition": "21.9%"}, {"smiles": "COC(=O)c1ccc2c(=O)n(CCN3CCOCC3)c(SCC(=O)Nc3cccc(OC)c3)nc2c1", "inhibition": "-7.42%"}, {"smiles": "CC(C)(C)c1ccc(C(CC(=O)O)NS(=O)(=O)Cc2ccccc2)cc1", "note": "(stereo not drawn)", "inhibition": "17%"}, {"smiles": "Cc1cc(S(=O)(=O)NC2CCCC2)ccc1-n1cnnn1", "inhibition": "-8.85%"}, {"smiles": "CS(=O)(=O)c1ccc2nc(NC(=O)C3CCCCC3)sc2c1", "inhibition": "22.9%"}, {"smiles": "Cc1ccc(C(=O)NCC(=O)OCc2nnc(-c3ccccc3)o2)cc1", "inhibition": "9.19%"}, {"smiles": "Nc1nc(NCC2CCCO2)nc(Nc2ccccc2F)c1[N+](=O)[O-]", "note": "(stereo not drawn)", "inhibition": "3.33%"}, {"smiles": "CCc1cc2c(=O)c(-c3ccc(F)cc3)c(C(F)(F)F)oc2cc1OCC(=O)O", "inhibition": "5.27%"}, {"smiles": "CC1CCN(C(=O)/C(=C\\c2ccccc2)NC(=O)c2ccccc2)CC1", "inhibition": "5.08%"}, {"smiles": "COc1cccc(CNS(=O)(=O)c2ccc3c(c2)CC(C)N3C(C)=O)c1", "note": "(stereo not drawn)", "inhibition": "-5.4%"}, {"smiles": "Cc1ccc(S(=O)(=O)N(Cc2cc3ccccc3[nH]c2=O)CC2CCCO2)cc1", "note": "(stereo not drawn)", "inhibition": "-2.48%"}, {"smiles": "Cc1ccc(S(=O)(=O)N(C)CC(=O)NCCc2c[nH]c3ccccc23)cc1", "inhibition": "-2.21%"}, {"smiles": "c1ccc(-c2cc(-c3ccccc3)[nH]n2)cc1", "inhibition": "129% (active)"}, {"smiles": "Cn1cnc2c1c(=O)n(Cc1ccccc1C#N)c(=O)n2C", "inhibition": "-8.82%"}, {"smiles": "Cc1ccc(Cn2nnc3c(=O)[nH]c(C4CCN(S(=O)(=O)/C=C/c5ccccc5)CC4)nc32)cc1", "inhibition": "-13.7%"}, {"smiles": "O=C(COC(=O)CNC(=O)c1ccco1)Nc1ccc(F)cc1", "inhibition": "-5.84%"}, {"smiles": "Cc1cc(C)n(C(=O)CCNC(=O)c2ccccc2Cl)n1", "inhibition": "-4.34%"}, {"smiles": "Cc1ccc(O)c(CNc2nc3ccccc3[nH]2)c1", "inhibition": "30.6%"}, {"smiles": "CCCC1=Nc2cc(C(=O)NCCN3CCCC3)ccc2Sc2ccccc21", "inhibition": "-5.59%"}, {"smiles": "CC(C(=O)NCCc1ccc(S(N)(=O)=O)cc1)N1C(=O)CC(C)(C)Sc2ccccc21", "note": "(stereo not drawn)", "inhibition": "-10.5%"}, {"smiles": "COc1ccc(-c2nc(SCC(=O)N3CCCC3)n[nH]2)cc1", "inhibition": "38.5%"}, {"smiles": "Cc1ccc(NNC(=O)c2cccs2)cc1Cl", "inhibition": "22.1%"}, {"smiles": "CCCc1cc(=O)n2[nH]c(C)c(-c3ccc(Cl)cc3)c2n1", "inhibition": "-5.47%"}, {"smiles": "CCOC(=O)N1CCN(C(=O)CNC(=O)Cc2ccc(Cl)cc2)CC1", "inhibition": "-2.93%"}, {"smiles": "O=C(COC(=O)/C=C/c1cccs1)NC1CCCCC1", "inhibition": "10.6%"}, {"smiles": "CCc1ccc(S(=O)(=O)Nc2cc3c(cc2N2CCCCC2)n(C)c(=O)c(=O)n3C)cc1", "inhibition": "-14.2%"}, {"smiles": "COc1cccc(N2C(=O)CN(Cc3ccccc3)C2=S)c1", "inhibition": "24.3%"}, {"smiles": "CSCC[C@H](NC(=O)N1CCn2c1nc1ccccc12)C(=O)NCc1ccc2c(c1)OCO2", "inhibition": "-0.771%"}, {"smiles": "COc1ccc(C(=O)NNC(=O)c2cnccn2)cc1[N+](=O)[O-]", "inhibition": "-6.53%"}, {"smiles": "O=C(NCc1ccccc1Cl)C1CCCN1S(=O)(=O)c1ccc(F)cc1", "note": "(stereo not drawn)", "inhibition": "-12.5%"}, {"smiles": "CCS(=O)(=O)C1=NSC2=NC(=O)/C(=C\\c3ccc(OS(=O)(=O)c4ccccc4)cc3)C(=N)N21", "inhibition": "14.7%"}, {"smiles": "C#CC(CCN1CCCCC1)(OC)c1ccccc1", "note": "(stereo not drawn)", "inhibition": "-17.9%"}, {"smiles": "O=C(c1cc(-c2cccs2)on1)N1CCCCC1", "inhibition": "124% (active)"}, {"smiles": "COc1cc(NC(=O)Nc2ccc(C)cc2)cc([N+](=O)[O-])c1", "inhibition": "-2.21% (active)"}, {"smiles": "Cc1ccc(S(=O)(=O)CC(=O)Nc2nnc(C)s2)cc1", "inhibition": "-7.78%"}, {"smiles": "CC(NC(=O)c1ccccc1C(=O)O)c1ccc(-n2ccnc2)cc1", "note": "(stereo not drawn)", "inhibition": "14.3%"}, {"smiles": "Cc1cc(C(=O)NC2CCN(Cc3ccccc3)CC2)n[nH]1", "inhibition": "-10.2%"}, {"smiles": "CN(C)c1cccc(C(=O)N2CCC(n3nccc3NC(=O)C3CCOC3)CC2)c1", "note": "(stereo not drawn)", "inhibition": "-1.93%"}, {"smiles": "Cc1ccc(CN2CCNC(=O)C2CC(=O)NCc2csc(C(C)C)n2)cc1", "note": "(stereo not drawn)", "inhibition": "-6.42%"}, {"smiles": "C/C(=N\\NC(=O)Cc1ccccc1[N+](=O)[O-])c1cccnc1", "inhibition": "-10.2%"}, {"smiles": "Cc1nn(-c2ccccc2)c(C)c1NC(=O)CCl", "inhibition": "16.7%"}, {"smiles": "N#CC(C#N)=CN=c1ccn(Cc2ccc(Cl)cc2Cl)cc1", "inhibition": "1.18%"}, {"smiles": "Fc1ccc(-c2ccc(-c3nn4c(-c5ccco5)nnc4s3)o2)cc1", "inhibition": "26.5% (active)"}, {"smiles": "O=C(N/N=C\\c1ccc(Br)cc1)c1ccc(Cn2cccn2)o1", "inhibition": "26.8%"}, {"smiles": "N#Cc1cccc(NC(=O)CN2CCCCCC2)c1", "inhibition": "2.24%"}, {"smiles": "O=C(N/C(=C\\c1ccc([N+](=O)[O-])cc1)C(=O)N1CCCCC1)c1ccco1", "inhibition": "-18.7%"}, {"smiles": "Cc1cc(NC(=O)COC(=O)c2ccc(F)c(S(=O)(=O)N3CCOCC3)c2)no1", "inhibition": "-2.48%"}, {"smiles": "C/C(CC(=O)NC(C)(C)C)=N\\NC(=O)c1ccco1", "inhibition": "70.6% (active)"}, {"smiles": "O=C(COC(=O)c1cccs1)NCc1cccs1", "inhibition": "40% (active)"}, {"smiles": "CCCc1c(C(=O)Nc2ccc(F)cc2)cnn1-c1ccccc1", "inhibition": "58.3% (active)"}, {"smiles": "CCOc1ccc(NC(=O)N(CC(C)C)CC(C)C)cc1", "inhibition": "26.1%"}, {"smiles": "Cc1ccc(C(CNC(=O)Nc2ccccc2)N2CCN(C)CC2)cc1", "note": "(stereo not drawn)", "inhibition": "-3.91%"}, {"smiles": "O=C(NCCOc1cccnc1)c1ccc(OC2CCN(Cc3ccccn3)CC2)cc1", "inhibition": "-23.8%"}, {"smiles": "O=C(N/N=C/c1ccc2c(c1)OCO2)c1ccc(Cn2cc([N+](=O)[O-])cn2)o1", "inhibition": "39.5% (active)"}, {"smiles": "Cc1cc(-c2nnc(SCC(=O)Nc3ccc(S(N)(=O)=O)cc3)n2N)n[nH]1", "inhibition": "-4.71%"}, {"smiles": "CCOC(=O)c1ccc(-c2ccc(C(=O)Nc3cccnc3)o2)cc1", "inhibition": "73.3% (active)"}, {"smiles": "CCc1c(C)sc(NC(=O)c2cccs2)c1C(N)=O", "inhibition": "107% (active)"}, {"smiles": "CCc1ccc(N2CC(O)=C(c3nc4ccccc4c(=O)[nH]3)C2=N)cc1", "inhibition": "23.1%"}, {"smiles": "COc1ccc(C(=O)NNC(=S)NC(=O)c2ccccc2)cc1", "inhibition": "31.4%"}, {"smiles": "O=C(NCc1ccco1)c1cc2sccc2n1Cc1ccc(F)cc1", "inhibition": "59.6%"}, {"smiles": "O=C(N[C@@H](Cc1ccccc1)C(=O)OCc1ccccc1)c1nc[nH]c1C(=O)N[C@@H](Cc1ccccc1)C(=O)OCc1ccccc1", "inhibition": "-7.22%"}, {"smiles": "Cc1ccc2sc(N(CCN(C)C)C(=O)/C=C/c3cccs3)nc2c1C", "inhibition": "-3.15%"}, {"smiles": "Cc1[nH]n(C(N)=S)c(=O)c1N=Nc1ccc(Cl)cc1Cl", "inhibition": "44.3% (active)"}, {"smiles": "Cc1occc1C(=O)NNC(=S)NCC(C)C", "inhibition": "-8.32%"}, {"smiles": "Cc1cccc(N2CCN(C(=O)c3cccc(N4C(=O)C5C6C=CC(C6)C5C4=O)c3)CC2)c1C", "note": "(stereo not drawn)", "inhibition": "-9.11%"}, {"smiles": "COc1ccc(Cc2n[nH]c(=S)n2NC(=O)Nc2ccc(C)cc2)cc1", "inhibition": "63.4% (active)"}, {"smiles": "O=C(O)C1=NN(c2c(F)c(F)cc(F)c2F)C(=O)CC1", "inhibition": "-10.3%"}, {"smiles": "Cc1ccc(C(=O)NC2CC(C)(C)NC(C)(C)C2)c(C)c1", "inhibition": "-6.82%"}, {"smiles": "CC(=O)Nc1ccc(S(=O)(=O)N(C)c2nc3ccccc3nc2Cl)cc1", "inhibition": "21.4%"}, {"smiles": "COC(=O)c1sccc1NC(=O)c1ccc(Cl)cc1", "inhibition": "-2.96%"}, {"smiles": "O=C(O)c1ccccc1-c1ccccc1C(=O)Nc1ccccc1Br", "inhibition": "10.4%"}, {"smiles": "Cc1cccc(OCC(=O)NCCCNC(=O)c2ccccn2)c1", "inhibition": "-11.4%"}, {"smiles": "Cc1ccc(S(=O)(=O)N(C)c2nc3ccccc3n3c(C(C)C)nnc23)cc1", "inhibition": "13.3%"}, {"smiles": "COc1cccc(CNc2nc3nc4c(c(=O)n3[nH]2)CCC4)c1", "inhibition": "-7.62%"}, {"smiles": "O=C(c1n[nH]c2c1CCC2)N1CCCC(Nc2cccc(F)c2)C1", "note": "(stereo not drawn)", "inhibition": "-2%"}, {"smiles": "O=C(Cc1ccc(F)cc1)N/N=C/c1ccc2c(c1)OCO2", "inhibition": "42.2%"}, {"smiles": "CN(C(=O)c1cccc([N+](=O)[O-])c1)c1ccccc1C(=O)NCc1ccccc1", "inhibition": "-10.6%"}, {"smiles": "N/C(=N\\OC(=O)CCc1ccccc1)c1cccnc1", "inhibition": "55.1% (active)"}, {"smiles": "CC(C)(C)c1ccc(OC(=O)N2CCCCC2)cc1", "inhibition": "104% (active)"}, {"smiles": "COc1ccc(C(=O)N/N=C(\\C)CC(=O)Nc2ccc(Cl)cn2)cc1", "inhibition": "97.1% (active)"}, {"smiles": "c1ccc(Nc2nc(N3CCOCC3)c3ccccc3n2)cc1", "inhibition": "-9.05%"}, {"smiles": "O=C(Nc1ccc(S(=O)(=O)Nc2nccs2)cc1)c1cccc(S(=O)(=O)N2CCOCC2)c1", "inhibition": "-3.68%"}, {"smiles": "NS(=O)(=O)c1ccc2nc(NC(=O)C3=COCCO3)sc2c1", "inhibition": "31.7% (active)"}, {"smiles": "O=C(NNC(=O)c1ccccc1[N+](=O)[O-])Nc1ccccc1C(F)(F)F", "inhibition": "-6.67%"}, {"smiles": "O=C(NCCCN1CCOCC1)c1ccc2c(c1)N(Cc1cccc(F)c1)C(=O)c1ccccc1S2", "inhibition": "-12.3%"}, {"smiles": "Cc1ccc(N(Cc2ccccc2O)C(=O)c2ccccc2F)cc1", "inhibition": "-2.19%"}]}]}
